Measurements taken from PubChem BioAssay (NCI).
The panel holds about 83,000 compounds, 20% with a hit somewhere; the sample as a whole holds those more often.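 In brief: 96-well plates, 48 h treatment, single concentration, percent growth endpoint.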 Unmarked numbers belong to inactive results. Active and inactive are the calls of the source. The calls were made as follows: active = growth percent below 10; inactive = the rest.

How the values were obtained:
Experiment in all cases: NCI-60 one-dose screen, 48 h (100 = growth as untreated, 0 = no growth, -100 = all killed)
Settings in all cases: 10 µM unless noted
[1] = system: SR leukemia
[2] = system: RPMI-8226 leukemia
[3] = system: OVCAR-8 ovarian
[4] = system: OVCAR-5 ovarian
[5] = system: OVCAR-4 ovarian
[6] = system: SK-OV-3 ovarian
[7] = system: IGROV1 ovarian
[8] = system: OVCAR-3 ovarian
[9] = system: HS 578T breast
[10] = system: NCI/ADR-RES ovarian
[11] = system: T-47D breast
[12] = system: BT-549 breast
[13] = system: MDA-MB-435 melanoma
[14] = system: SW-620 colon
[15] = system: MCF7 breast
[16] = system: HCT-116 colon
[17] = system: HCC-2998 colon
[18] = system: KM12 colon

Structure (SMILES)	growth [1]	growth [2]	growth [3]	growth [4]	growth [5]	growth [6]	growth [7]	growth [8]	growth [9]	growth [10]	growth [11]	growth [12]	growth [13]	growth [14]	growth [15]	growth [16]	growth [17]	growth [18]
Cn1c2ccccc2c2c3c(c4c5ccccc5n(CCCCCC#N)c4c21)C(=O)N(O)C3=O	1.39% (active)	0.134% (active)	27.5%	12.8%	28.4%	37.1%	27.6%	6.92% (active)	13%	12.2%	17.4%	18.5%	20.9%	14%	7.79% (active)	-19.4% (active)	25.3%	16.6%
OCC1C2C=CC(C2)C1CO (stereo not given)	78.7%	97%	98.6%	101%	94%	175%	101%	107%	104%	104%	153%	98.7%	109%	98%	111%	96.7%	125%	106%
Clc1ccc(-c2nnc(COc3ccccc3Cl)o2)cc1	83.3%	88.7%	76.6%	83.1%	39.8%	95.7%	83.6%	81.6%	62%	66.8%	69.9%	89.4%	58.4%	91.1%	78.7%	51.7%	86.8%	82.4%
O=C(NCc1cccc(C(F)(F)F)c1)[C@H](CCC(=O)N1CCN(C2CCCCC2)CC1)N1C(=O)[C@@H](N2C(=O)OC[C@@H]2c2ccccc2)[C@H]1/C(Cl)=C/c1ccccc1	-36.3% (active)	14.1%	64.3%	87%	51.6%	56%	36.8%	47.6%	50%	35.7%	61.3%	60.1%	52.1%	74.9%	29.6%	34.3%	31.9%	34.5%
OC(c1cc(-c2ccccc2)nc2ccc(Cl)cc12)C1CCCCN1 (stereo not given)	-25.8% (active)	13.1%	33.1%	58.8%	79%	89.1%	53.4%	67.5%	61.6%	68.5%	19.9%	91.5%	42.6%	21.2%	-41% (active)	33.4%	-87.7% (active)	6.52% (active)
O=C(O)c1ccc2c(c1Sc1ccccc1)C(=O)c1ccccc1C2=O	95.6%	106%	105%	101%	92.9%	101%	92.2%	89.6%	114%	105%	98.6%	83.8%	73.1%	121%	95.4%	98.5%	105%	101%
COc1cccc(-n2cc(-c3nc(Nc4cc(C)[nH]n4)c4ccccc4n3)nn2)c1	27.8%	48.4%	38.3%	56.5%	17.2%	10.8%	18%	59.4%	46.4%	30.6%	17.6%	49.3%	34%	66.5%	37.6%	41.5%	44.5%	23%
CCOC(=O)c1cnc2cc(Cl)c(F)cc2c1Nc1cccc(NS(C)(=O)=O)c1	112%	105%	102%	93.2%	95.5%	111%	91%	102%	93.7%	81%	93.5%	105%	104%	94.1%	92.5%	86.5%	98.4%	93.8%
CCN(CC)Cc1cc(Nc2c3ccc(Cl)cc3nc3c(C)cccc23)ccc1O	-18.9% (active)	-14.6% (active)	-42.6% (active)	-37.7% (active)	-96% (active)	-10.3% (active)	-49.3% (active)	-71.6% (active)	-24.4% (active)	-49.8% (active)	-70.5% (active)	-54.3% (active)	-89.6% (active)	-14% (active)	-61.6% (active)	-73.2% (active)	-95% (active)	-45.4% (active)
CC(C)[C@@H]1CC[C@]2(C(=O)NCCCCN=C(N)N)CC[C@]3(C)[C@H](CC[C@@H]4[C@@]5(C)CCC(=O)C(C)(C)[C@@H]5CC[C@]43C)[C@@H]12	33.6%	36.3%	70.2%	97.4%	84.3%	91.7%	25.6%	55.4%	73%	101%	37.4%	90.5%	56.2%	71.3%	33.5%	72.9%	53.7%	40.9%
COc1ccc(N(Cc2cc(OC)c(OC)c(OC)c2)C2OC(=O)c3ccccc32)cc1 (stereo not given)	12.1%	10.6%	22.1%	65.5%	62.7%	13.3%	36.3%	-18.4% (active)	22.1%	10.1%	45.8%	66.1%	-55% (active)	20.3%	16.4%	23%	43.9%	27.7%
Nc1c(C(=O)Nc2ccccc2)sc2nc3c(cc12)CN(CCc1ccccc1)CC3	90%	92.2%	99.7%	99%	86.9%	89.8%	96.5%	109%	89.1%	87.3%	88.1%	104%	102%	91.3%	85.8%	98.3%	99%	98.8%
N#CC1=C(N)Oc2c(ccc3ccccc23)C1c1cccs1 (stereo not given)	-11.2% (active)	-17.3% (active)	17.2%	34.9%	12.6%	5.5% (active)	60.3%	-38.8% (active)	22.3%	14.5%	64.3%	25%	-31% (active)	23.8%	7.97% (active)	8.25% (active)	16.7%	4.37% (active)
COc1cnc2c(c1)C(=O)c1c-2n(CCCN2CCNCC2)c(=O)c2cc([N+](=O)[O-])ccc12	-21.7% (active)	-37.1% (active)	-52.8% (active)	-77.9% (active)	-77.1% (active)	3.11% (active)	-58.3% (active)	-83.1% (active)	70.7%	-44.3% (active)	-52.2% (active)	21.7%	-92% (active)	-70% (active)	-63.5% (active)	-93.6% (active)	36.2%	-75.5% (active)
O=C(CN1CCN(c2cc3c(cc2F)c(=O)c(C(=O)O)cn3C2CC2)CC1)Nc1nc(-c2ccc(Cl)cc2)cs1	29.3%	1.14% (active)	13.2%	51.7%	67.7%	21.1%	38.6%	14.2%	32.2%	56.9%	40.2%	26.3%	25.2%	26.2%	23.5%	13.7%	29.8%	21.8%
